Assay outcomes from PubChem.
USP30 block: inhibitors of human USP30 deubiquitinase; Ubiquitin carboxyl-terminal hydrolase 30 (Homo sapiens), Q70CQ3; purified USP30, Ub-rhodamine cleavage fluorescence; inhibition, % at 25 µM; hit rate 5.3% among 47,000
USP8 inh: inhibitors of human USP8 deubiquitinase; Ubiquitin carboxyl-terminal hydrolase 8 (Homo sapiens), P40818; purified USP8, Ub-rhodamine cleavage fluorescence, 30 min; inhibition, % at 20 µM; hit rate 4.2% among 47,000; AID 1645853, 2021
USP28 inh: inhibitors of human USP28 deubiquitinase | Ubiquitin carboxyl-terminal hydrolase 28 (Homo sapiens), Q96RU2 | purified USP28, Ub-rhodamine cleavage fluorescence, 30 min | inhibition, % at 25 µM | hit rate 3% among 47,000 | AID 1645857, 2021
USP10 inh: inhibitors of human USP10 deubiquitinase; Ubiquitin carboxyl-terminal hydrolase 10 (Homo sapiens), Q14694; inhibition, % at 20 µM; hit rate 1.1% among 47,000; purified USP10, Ub-rhodamine fluorescence, 60 min
USP17 inh: inhibitors of human USP17 deubiquitinase | Ubiquitin carboxyl-terminal hydrolase 17-like protein 5 (Homo sapiens), A8MUK1 | AID 1645855, 2021 | purified USP17, Ub-rhodamine cleavage fluorescence, 3 h | hit rate 6.5% among 47,000 | inhibition, % at 50 µM
Target sequence (A8MUK1 whole entry, looked up): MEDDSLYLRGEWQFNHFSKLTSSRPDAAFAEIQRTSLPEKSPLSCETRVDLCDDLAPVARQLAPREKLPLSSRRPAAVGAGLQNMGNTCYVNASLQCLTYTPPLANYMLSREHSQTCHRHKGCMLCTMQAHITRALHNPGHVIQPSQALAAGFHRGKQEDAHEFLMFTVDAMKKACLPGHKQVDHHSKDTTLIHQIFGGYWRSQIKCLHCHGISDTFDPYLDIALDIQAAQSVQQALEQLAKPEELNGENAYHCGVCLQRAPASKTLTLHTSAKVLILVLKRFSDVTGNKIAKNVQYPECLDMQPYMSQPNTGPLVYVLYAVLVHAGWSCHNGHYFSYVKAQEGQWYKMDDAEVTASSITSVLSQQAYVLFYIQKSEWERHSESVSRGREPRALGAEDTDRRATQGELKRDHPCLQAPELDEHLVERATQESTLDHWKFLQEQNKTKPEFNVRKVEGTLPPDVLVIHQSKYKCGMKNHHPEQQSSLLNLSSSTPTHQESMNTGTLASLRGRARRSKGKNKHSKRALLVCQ
Of the large screens only hits and unclear results are named; the others gave an inactive call. In the library only some 14% were active in any assay of this set; here they are far more common. Rule as the data show it: active = inhibition above about 30%; inactive = the rest.

O=C(CC1SCCNC1=O)Nc1cccc2ccccc12 (configuration not stated)	none
Cc1ccc(CNC(=O)CCCCCn2c(=O)c3sccc3n(CC(=O)c3ccc(Cl)cc3)c2=O)cc1	none
O=C(NCc1cccc(F)c1)c1nc(CS(=O)(=O)c2ccccc2)no1	none
Cc1cccc(CNC(=O)c2cc3occc3c(Nc3ccc(F)cc3)n2)c1	none
O=C(OCC(=O)N1CCC(Cc2ccccc2)CC1)c1ccc(N2CCCC2=O)cc1	USP28 inh 43
O=C(COc1ccccc1-c1nnc(-c2ccccc2)o1)NCc1ccccc1F	none
COc1ccc(-c2cc(C(=O)Nc3cccc(C#N)c3)nn2C2CCS(=O)(=O)C2)cc1 (configuration not stated)	USP17 inh 39
O=C(c1ccccc1F)N1CCC2(CC1)NC(=O)N(CCOc1ccccc1)C2=O	none
O=C(Nc1ccc(N2CCN(Cc3ccccc3)C2=O)nc1)C1CCC1	none
CC(=O)Nc1cccc(NC(=O)CSc2ccc(-c3ccc4c(c3)OCO4)nn2)c1	USP30 block 32.7, USP8 inh 33.2
CCCCCCCCCc1cc(OC(=O)c2c(CCCCCCCCC)cc(O)cc2O[C@@H]2O[C@H](CO)[C@@H](O)[C@H](O)[C@H]2O)cc(O)c1C(=O)O	USP30 block 104.1, USP8 inh 94.8, USP28 inh 100.6, USP10 inh 97.5, USP17 inh 100.3
COc1ccc([N+](=O)[O-])cc1C1N(c2ccccc2)CCN1c1ccccc1	USP17 inh 31.1
COc1cc(NC(=O)Cn2nc(-c3ccc(F)cc3)ccc2=O)ccc1-n1cnnn1	USP30 block 42.9, USP8 inh 38.7, USP10 inh 50.6, USP17 inh 78.9
O=[N+]([O-])c1ccc2[nH]cc(S(=O)(=O)Nc3ccc(F)cc3F)c2c1	none
COc1ccc(C2CCN(Cc3cccnc3)CC2)cc1OC	none
COc1ccc(N2CCCS2(=O)=O)cc1NC(=O)c1ccccc1OC	USP28 inh 35
COc1cc(S(=O)(=O)N2CCN(c3nc(C)cc(N(C)C)n3)CC2)c(C)cc1C	none
O=C(Nc1ccc(-n2cccc2)cc1)c1ccc(Cl)cc1	none
Cc1c(CN2CCC(C(=O)Nc3cccc(-c4cccc(F)c4)c3)CC2)cnn1C	USP30 block 31.2
Fc1ccc(-c2noc(-c3nnc(NCc4cccnc4)c4ccccc34)n2)cc1	USP17 inh 75
COc1ccc(NC(=O)CCCSc2nc3ccccc3[nH]2)cc1OC	none
CN(CCCNC(=O)c1cccc2c1SCCC2=O)c1ccccc1	USP8 inh 40.2, USP17 inh 53.9
CN(C)c1ccc(C(=O)N2CCC3(CC2)N=C(c2ccc(Cl)cc2)C(=O)N3)cc1	none
CC1(C)CC(NC(=O)c2nc(-c3ccc(F)cc3)no2)CC(C)(C)N1	USP30 block 33.9
O=C(Nc1nnc(Cc2ccccc2)s1)c1cc(=O)[nH]c2ccccc12	none
CCCCc1nc2sc3c(NCc4ccccn4)ncnc3c2c2c1CCC2	USP28 inh 43
Cc1ccc2c(C)c(C(=O)N(Cc3ccc(Cl)cc3)Cc3ccco3)oc2c1C	USP8 inh 49.0, USP17 inh 34.8
Cc1ccc(CNC(=O)Cn2c(=O)n(Cc3ccc(F)cc3)c(=O)c3cccnc32)cc1	none
Cc1ccc(C(=O)Nc2ccc(Cl)cn2)c(C)c1	none
O=C(Nc1ccc2c(c1)OCCO2)Nc1nnc(CC(=O)N2CCOCC2)s1	none
c1ccc2c(Cc3nc(-c4ccncc4)no3)cccc2c1	USP28 inh 85.5
O=C(CC1SC(N2CCOCC2)=NC1=O)Nc1cccc([N+](=O)[O-])c1 (configuration not stated)	USP30 block 31
COc1cc(OC)cc(C(=O)N2CCC(C(=O)Nc3cccc4ccccc34)CC2)c1	none
COc1ccc2c(c1)C=C(C(=O)Nc1ccc(-n3cnnn3)cc1)C=CO2	USP30 block 33, USP17 inh 39
FC(F)(F)c1cc(C(F)(F)F)c2ccc(N3CCC4(CC3)OCCO4)nc2n1	USP17 inh 30
CC1(C)CC(=O)c2c(C#N)sc(C#N)c2C1	USP8 inh 60
